Screening data: PubChem, National Center for Advancing Translational Sciences (NCATS)
Hits are enriched below; roughly 7.3% of the tested compounds scored in any of these assays.
NIH3T3 tox: NIH 3T3 cell cytotoxicity. NIH 3T3 viability, CellTiter-Glo ATP luminescence, 48-72 h. Potency, µM (top dose mostly 96.7 µM), hits mostly inhibitors. hit rate 4.3% among 94,000; also: nearly all actives have a fitted effect of over 55% in size
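NIH 3T3 cells at 400 cells/well received 23 nL of compound by pintool and were incubated 48 or 72 h at 37 °C. Viability was read as ATP-coupled CellTiter-Glo luminescence.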
HEK293 viab: cell viability loss counter-screen. HEK-293-SNCA-luc viability, GF-AFC fluorescence, 24 h. Potency, µM (highest dose often 57.1 µM), actives largely listed as cytotoxic. hit rate 0.12% among 150,000. AID 1671193; also: nearly all actives have a fitted effect of over 30% in size
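Cytotoxicity counterscreen: after 24 h compound treatment of genome-edited SNCA-luciferase HEK-293 cells, live-cell protease substrate GF-AFC read by fluorescence after 30 min; activity scaled between DMSO (0%) and medium-only (-100%), curves Hill-fitted.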
Luciferase inh: blocks purified firefly luciferase enzyme activity. P08659. Potency, µM (titrated, usually from 115 µM), most hits filed as inhibitors. AID 1347043. hit rate 2.5% among 76,000. purified P. pyralis luciferase, luminescence, biochemical; also: nearly all actives have a fitted effect of over 65% in size
Target sequence (P08659 whole entry, looked up): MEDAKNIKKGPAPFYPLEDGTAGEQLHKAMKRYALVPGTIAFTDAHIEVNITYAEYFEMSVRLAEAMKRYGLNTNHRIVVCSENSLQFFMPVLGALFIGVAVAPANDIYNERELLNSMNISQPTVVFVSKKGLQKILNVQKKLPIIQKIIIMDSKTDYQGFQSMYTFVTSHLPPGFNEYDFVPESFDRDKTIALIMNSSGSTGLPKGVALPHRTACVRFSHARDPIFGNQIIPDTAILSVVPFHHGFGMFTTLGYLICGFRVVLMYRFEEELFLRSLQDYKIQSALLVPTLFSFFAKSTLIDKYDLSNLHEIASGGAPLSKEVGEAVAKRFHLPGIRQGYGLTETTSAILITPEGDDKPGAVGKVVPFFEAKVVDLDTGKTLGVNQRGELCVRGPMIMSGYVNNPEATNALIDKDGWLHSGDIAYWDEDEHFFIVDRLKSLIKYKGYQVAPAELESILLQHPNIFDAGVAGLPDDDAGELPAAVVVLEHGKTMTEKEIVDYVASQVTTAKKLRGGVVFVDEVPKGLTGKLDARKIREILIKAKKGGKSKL
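Purified 10nM P. pyralis luciferase with 10uM D-luciferin and 10uM ATP in 50mM Tris acetate pH 7.5, 10mM Mg acetate, 0.01% Tween-20, 0.05% BSA. qHTS titration; luminescence read by CCD imager.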
IP6K1 inh: inhibitors of human IP6K1 | Q92551 | AID 1645851 | IP6K1 kinase, ADP-Glo luminescence, 2 h; stronger effect = lower value | hit rate 0.81% among 140,000 | activity change, % (series mostly up to about 58 µM); in the data active = activity change below about -25%
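ADP-Glo luminescence measures ADP made by human IP6K1 during a 2 h RT reaction with ATP/IP6 (mix at 1.3 mM/130 uM); top library doses 57.5 and 19.1 uM final.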
SNCA expr inh: reduces expression of the alpha-synuclein gene; HEK-293 SNCA-luciferase knock-in, luminescence, 24 h; hit rate 0.17% among 140,000; Potency, µM (titrated, usually from 57.2 µM), most hits filed as inhibitors; also: nearly all actives have a fitted effect of over 45% in size
HEK cytotox: cytotoxic compounds in HEK 293 cells. HEK 293 viability, ATP luminescence (CellTiter-Glo), 48-72 h. Potency, µM (series often up to 115 µM), actives largely listed as inhibitors. hit rate 6.6% among 94,000; also: nearly all actives have a fitted effect of over 60% in size
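HEK 293 cells at 250 cells/well were exposed to compounds by pintool transfer for 48 or 72 hr at 37 degree Celsius, 5% CO2. Viability was read as ATP-coupled luminescence with CellTiter-Glo after 10 min at room temperature.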
Large screens that a line does not name were inactive. Unless noted, calls follow the shape of the dose curve; as a rule, active = well fitted curve in the direction sought with a large enough effect; inconclusive = small, poorly fitted or top-dose-only effect, or another doubt; inactive = no such curve, though single readings can be large; an effect the other way counts as inactive or inconclusive.

Cn1nc(C2CCCCC2)cc1[C@H]1CN2CC[C@H]1C[C@@H]2CNS(=O)(=O)c1ccccc1	NIH3T3 tox inconclusive, HEK cytotox inconclusive
CC(C)NC(=O)OC[C@H]1C[C@@H]2CCN1C[C@@H]2c1cc(-c2ccc(F)cc2)nn1C	NIH3T3 tox inconclusive, HEK cytotox 112µM
COc1cc2c(cc1CCc1ccccc1)N(C(=O)c1ccnn1C)CC21CCN(C(C)=O)CC1	NIH3T3 tox inconclusive, HEK cytotox inconclusive
O=C(Cc1c(F)cccc1Cl)N1[C@H]2CC[C@@H]1c1cnc(-c3ccccc3)nc1C2	NIH3T3 tox inconclusive, HEK cytotox inconclusive
COc1ccccc1-c1cc([C@H]2CN3CC[C@H]2C[C@@H]3COC(=O)NC2CCCCC2)nc(C)n1	NIH3T3 tox inconclusive, SNCA expr inh inconclusive, HEK cytotox 11µM
CCCNC(=O)OC[C@H]1C[C@@H]2CCN1C[C@@H]2c1cc(-c2ccccc2OC)nn1C	NIH3T3 tox inconclusive, HEK cytotox inconclusive
COc1ccccc1-c1cc([C@H]2CN3CC[C@H]2C[C@@H]3COC(=O)Nc2ccccc2)nc(C)n1	NIH3T3 tox inconclusive, HEK cytotox inconclusive
CN1C[C@@H]2OCC(=O)N[C@@H]2C1	none
O=C(NCc1ccco1)N1C[C@@H](c2ccc(F)cc2)[C@@H]2[C@H]1C1CCN2CC1	none
COc1ccc(C(=O)N2C[C@@H]3C[C@H](C2)c2ccc(NC(=O)CN(C)C)c(=O)n2C3)cc1	none
COc1cc2c(cc1OCc1ccccc1)N(C(=O)c1ccn(C)n1)CC21CCN(C)CC1	NIH3T3 tox inconclusive
CCCNC(=O)OC[C@H]1C[C@@H]2CCN1C[C@@H]2c1cc(-c2ccc3ccccc3c2)nn1C	NIH3T3 tox 32µM, HEK cytotox 63µM
COc1ccccc1-c1cc([C@H]2CN3CC[C@H]2C[C@@H]3CNS(=O)(=O)c2ccc(NC(C)=O)cc2)nc(C)n1	NIH3T3 tox inconclusive
COc1cc2c(cc1OCc1ccccc1)N(C(=O)CCc1ccccn1)CC21CCN(C)CC1	NIH3T3 tox inconclusive, HEK cytotox inconclusive
CCCNC(=O)OC[C@H]1C[C@@H]2CCN1C[C@@H]2c1cc(-c2ccccc2OC)nc(C)n1	NIH3T3 tox 63µM, HEK cytotox inconclusive
CC(C)NC(=O)OC[C@H]1C[C@@H]2CCN1C[C@@H]2c1cc(-c2ccc3ccccc3c2)nn1C	NIH3T3 tox 28µM, HEK293 viab inconclusive, Luciferase inh 40µM, SNCA expr inh inconclusive, HEK cytotox 28µM
COc1cc2c(cc1OCc1ccccc1)N([S+](=O)([O-])c1ccccc1C(F)(F)F)CC21CCN(C)CC1	NIH3T3 tox 13µM, HEK293 viab inconclusive, SNCA expr inh inconclusive, HEK cytotox 20µM
COc1ccc(-c2cc([C@H]3CN4CC[C@H]3C[C@@H]4COC(=O)Nc3ccc(C(C)C)cc3)n(C)n2)cc1OC	NIH3T3 tox inconclusive, SNCA expr inh inconclusive, HEK cytotox inconclusive
COc1cc(C(=O)N2CC[C@@H](O)[C@@H](N)C2)cc2nc(-c3cc4ccccc4n3CC3CC3)n(C)c12	none (no result: NIH3T3 tox, Luciferase inh, IP6K1 inh, HEK cytotox)
Cn1nc(-c2ccc3ccccc3c2)cc1[C@H]1CN2CC[C@H]1C[C@@H]2COC(=O)Nc1cccc(C(F)(F)F)c1	NIH3T3 tox inconclusive, HEK cytotox 79µM
COc1ccccc1-c1cc([C@H]2CN3CC[C@H]2C[C@@H]3COC(=O)NC(C)C)nc(C)n1	NIH3T3 tox 45µM, SNCA expr inh inconclusive, HEK cytotox inconclusive
COc1cc2c(cc1OCc1cccnc1)N(C(=O)Cc1cccc(Cl)c1)CC21CCN(CC(=O)O)CC1	NIH3T3 tox inconclusive
COc1ccccc1-c1cc([C@H]2CN3CC[C@H]2C[C@@H]3CNC(=O)CCC(=O)O)nc(C)n1	none
CSc1ccc(-c2ccc(=O)n3c2[C@@H]2C[C@@H](CN(S(=O)(=O)c4cccs4)C2)C3)cc1	HEK cytotox inconclusive
CCCNC(=O)OC[C@H]1C[C@@H]2CCN1C[C@@H]2c1cc(-c2ccc(F)cc2)nn1C	NIH3T3 tox inconclusive, HEK cytotox inconclusive
COc1cc2c(cc1OCc1ccccc1)N([S+](=O)([O-])c1cccnc1)CC21CCN(C)CC1	NIH3T3 tox 14µM, HEK cytotox inconclusive
